Measured values as given in PubChem BioAssay (Tox21).
Results filed as inconclusive are left out. Active and inactive are the calls of the source. Calls come from the whole dose curve; as a rule, active = well fitted activation curve with a large enough effect in the repeat runs; inconclusive = weak or mixed curves; inactive = flat fitted curve, though single readings scatter.

assay: A CellTox Green Cytotoxicity Assay to monitor cytotoxicity in HepG2 cells - 24 hour (AID 1224878); details: CellTox Green fluorescence; series mostly up to 76.8 µM; cytotoxicity: at the top concentration; note: nearly all actives have a fitted effect of over 45% in size
Source text: National Center for Advancing Translational Sciences [NCATS]
NIH Chemical Genomics Center [NCGC]
U.S. Environmental Protection Agency [EPA]
National Institutes of Environmental Health Sciences [NIEHS]
National Toxicology Program [NTP]
Cell-based models are critical for drug discovery. Determining the natural cytotoxic effects resulting from test compounds is an essential research activity. A CellTox Green Cytotoxicity Assay to monitor cytotoxicity in real time of continues cell culture during 40 hours of the compound treatment was used to screen Tox21 10K library compounds in HepG2 cells. CellTox Green Cytotoxicity Assay is a nonlytic, homogeneous, biofluorescent method to measure cytotoxicity in cell culture after experimental manipulation. The assay system uses a proprietary asymmetric cyanine dye that is excluded from viable cells but preferentially stains the dead cell's DNA. […] Viable cells produce no appreciable increases in fluorescence. Therefore, the fluorescence signal produced by the binding interaction with dead cell DNA is proportional to cytotoxicity.
The mixture of HepG2 cell suspension and reagents were dispensed at 600cells/6 ul/well in 1536-well tissue culture treated black solid bottom plates using a Multidrop dispenser. After the assay plates were incubated at a 37 C/5% CO2 incubator for 5 hours, 23 nL of compounds dissolved in DMSO, positive and negative controls was transferred to the assay plate by a pintool work station. The plates were incubated at 37 C for 40 hours. The fluorescence intensity were measured at 0h, 8h, 16h, 24h, 32h and 40h time points using ViewLux plate reader during compound treatment.
% is set by controls: 0 for no effect and ±100 for the full control effect; potency is the fitted concentration of half-maximal effect.

Question: Which “cytotoxicity” value does the source give for `CCCCOC(=O)CCCCCCCC(=O)OCCCC` here?
Answer: -0.0509% (inactive)

Question: With `CN(C)CCN(Cc1ccccc1)c1ccccn1` as the molecule, how does the “cytotoxicity” value read?
Answer: 10.4% [at 35.3 µM] (inactive)

Question: Which Potency does the source give for `CCN(CC)CCOC(=O)C(c1ccccc1)C1CCCCC1` (stereo not given) here?
Answer: 23.9 µM (active)

Question: With `CN(C)CCOC(c1ccccc1)c1ccc(Br)cc1` (stereo not given) as the molecule, how does the Potency read?
Answer: 23.9 µM (active)

Question: With `COC(C)(C)CCO` as the molecule, how does the “cytotoxicity” value read?
Answer: -12.5% (inactive)

Question: For `NCC(=O)O`, which cytotoxicity is on record?
Answer: 7.92% [at 15.8 µM] (inactive)

Question: Which “cytotoxicity” value does the source give for `Nc1cc(C(=O)O)c(O)c(S(=O)(=O)O)c1` here?
Answer: -1.77% (inactive)

Question: With `CCCCCC[C@@H](O)C/C=C\CCCCCCCC(=O)OC` as the molecule, how does the “cytotoxicity” value read?
Answer: -3.21% (inactive)

Question: With `CCOC(=O)COC(=O)c1cc(Oc2ccc(C(F)(F)F)cc2Cl)ccc1[N+](=O)[O-]` as the molecule, how does the “cytotoxicity” value read?
Answer: -12% (inactive)

Question: Which “cytotoxicity” value does the source give for `CC(=O)c1cccc([N+](=O)[O-])c1` here?
Answer: 2.71% (inactive)

Question: With `Nc1ccccc1S(=O)(=O)c1ccccc1` as the molecule, how does the “cytotoxicity” value read?
Answer: -14.1% (inactive)

Question: With `CCc1c(C(=O)NN2CCCCC2)nn(-c2ccc(Cl)cc2Cl)c1-c1ccc(Br)cc1` as the molecule, how does the “cytotoxicity” value read?
Answer: -8.68% (inactive)

Question: For `CCc1cc(C2=C(C(=O)O)N(c3ccccc3C(F)(F)F)S(=O)(=O)c3ccccc32)cc2c1OCO2`, which “cytotoxicity” value is on record?
Answer: 7.48% (inactive)

Question: With `CCCCc1nc2cccnc2n1Cc1ccc(-c2ccccc2-c2nnn[nH]2)cc1` as the molecule, how does the “cytotoxicity” value read?
Answer: -8.45% (inactive)

Question: Which “cytotoxicity” value does the source give for `NS(=O)(=O)c1ccc(N2CCCCS2(=O)=O)cc1` here?
Answer: 0.0067% [at 35.3 µM] (inactive)

Question: With `OCCNCc1ccccc1` as the molecule, how does the “cytotoxicity” value read?
Answer: -3.81% (inactive)

Question: With `COc1ccc(C(=O)c2ccc(OC)cc2O)c(O)c1` as the molecule, how does the “cytotoxicity” value read?
Answer: 12.1% (inactive)

Question: Which “cytotoxicity” value does the source give for `CCCC(=O)Nc1ccc(O)c(C(C)=O)c1` here?
Answer: -13.5% [at 35.3 µM] (inactive)

Question: For `OC(C#CCN1CCCC1)(c1ccccc1)c1ccccc1`, which “cytotoxicity” value is on record?
Answer: 8.25% [at 35.3 µM] (inactive)

Question: For `CCCCC(CC)CN1C(=O)C2C3C=CC(C3)C2C1=O` (stereo not given), which “cytotoxicity” value is on record?
Answer: 23.4% (inactive)

Question: With `CCCOC(C(=O)OC1CCN(C)CC1)(c1ccccc1)c1ccccc1` as the molecule, how does the Potency read?
Answer: 23.9 µM (active)

Question: With `COc1ccc(C(=O)N2CCN(CC(=O)N3CCOCC3)CC2)cc1` as the molecule, how does the “cytotoxicity” value read?
Answer: -4.76% [at 35.3 µM] (inactive)

Question: With `CCN(CC)CCNC(=O)c1cc(Br)c(N)cc1OC` as the molecule, how does the “cytotoxicity” value read?
Answer: 3.75% [at 35.3 µM] (inactive)

Question: Which “cytotoxicity” value does the source give for `COCC(C)OC(C)=O` (stereo not given) here?
Answer: -0.254% (inactive)

Question: Which “cytotoxicity” value does the source give for `O=C(O)C1(C(=O)O)CCC1.[NH2-].[NH2-].[Pt+2]` here?
Answer: -57.8% [at 35.3 µM] (inactive)

Question: Which “cytotoxicity” value does the source give for `C[N+](C)(C)CCOC(=O)CCC(=O)OCC[N+](C)(C)C` here?
Answer: 2.55% [at 35.3 µM] (inactive)

Question: Which “cytotoxicity” value does the source give for `C=CCOc1ccccc1OCC(O)CNC(C)C` (stereo not given) here?
Answer: 0.214% [at 35.3 µM] (inactive)

Question: For `Nc1ccc([N+](=O)[O-])c(C(F)(F)F)c1`, which “cytotoxicity” value is on record?
Answer: -13.2% [at 35.3 µM] (inactive)

Question: For `CC(C)Cc1ccc(C(C)C(=O)OCc2ccccn2)cc1` (stereo not given), which “cytotoxicity” value is on record?
Answer: 9.29% [at 35.3 µM] (inactive)

Question: For `CCOc1ccc(O)cc1`, which “cytotoxicity” value is on record?
Answer: -17.5% (inactive)

Question: Which “cytotoxicity” value does the source give for `COC(C)OC` here?
Answer: 0.0597% (inactive)

Question: For `CN(C)CCCN1c2ccccc2Sc2ccccc21`, which Potency is on record?
Answer: 26.8 µM (active)

Question: Which “cytotoxicity” value does the source give for `COc1cc2nc(N(C)CCCNC(=O)C3CCCO3)nc(N)c2cc1OC` (stereo not given) here?
Answer: -5.79% [at 35.3 µM] (inactive)

Question: Which “cytotoxicity” value does the source give for `O=S(c1cc(Cl)cc(Cl)c1O)c1cc(Cl)cc(Cl)c1O` here?
Answer: 18.4% [at 35.3 µM] (inactive)

Question: For `c1ccc(-c2ccccn2)nc1`, which “cytotoxicity” value is on record?
Answer: -11% (inactive)

Question: Which “cytotoxicity” value does the source give for `COc1cc2c(cc1OC)C(C(C(=O)N(CCc1ccc(OC)c(OC)c1OC)CCc1ccc(OC)c(OC)c1OC)c1ccccc1)=NCC2` (stereo not given) here?
Answer: 4.25% [at 35.3 µM] (inactive)

Question: Which “cytotoxicity” value does the source give for `CC1=CCCC(C)(C)C12CCC(C)O2` (stereo not given) here?
Answer: -1.91% (inactive)

Question: Which “cytotoxicity” value does the source give for `CCC(C)(C)CC` here?
Answer: 0.587% (inactive)

Question: Which “cytotoxicity” value does the source give for `CCn1cc(C(=O)O)c(=O)c2cnc(N3CCNCC3)nc21` here?
Answer: 6.98% [at 35.3 µM] (inactive)

Question: With `CCN(CC)CCNc1ccc(CNC=O)c2sc3ccc(OC)cc3c(=O)c12` as the molecule, how does the “cytotoxicity” value read?
Answer: -5.96% (inactive)
